Reference: the supplement of paper PMC10849652
The full data set covers some 7,900 targets. This sample favours those with a hit. About 0.6% of all pairs of compound and target were hits.

Legend:
Test in all cases: log2 fold change, soluble protein after heating vs DMSO (PISA); higher = thermal stabilisation; K562 cells, 10 uM, 30 min; active = over 0.2 and 3.5 SD of the protein, either way, in both replicates (recomputed)
erlotinib = compound: C#Cc1cccc(Nc2ncnc3cc(OCCOC)c(OCCOC)cc23)c1 [erlotinib]
Procedure, shortened: (§1)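 Soluble protein was quantified by TMTpro 16plex LC-MS/MS after channel sums were equalised. It was obtained as the supernatant after 21,000xg for 90 min from pooled aliquots of K562 cells (2×10^6 cells/mL, 10 μM compound, 30 min) heated for 3 min across 48°C-58°C and extracted in PBS with 0.5% NP-40 at 4°C. Thermal stability values are relative to control samples and come from duplicates. They are given as log2 fold changes.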

[1] = compound: C/C(=N\NC(=O)C1=CC(=CC=C1)S(=O)(=O)N2CCOCC2)/C3=C(C=CC(=C3)Cl)O
Procedure, shortened: as §1

[2] = compound: C1=CC(=C(C=C1Cl)C2=NC3=NC=CN=C3C(=N2)NC4=CC=NC=C4)F
Procedure, shortened: as §1

[3] = compound: C1=CC(=CC=C1C2=NC3=C(N2)C=C(C=C3)C(=O)N)OC4=CC=C(C=C4)Cl
Procedure, shortened: as §1

[4] = compound: C1=CC2=C(C=CC(=C2)/C=C\3/C(=O)NC(=NCC4=CC=CS4)S3)N=C1
Procedure, shortened: as §1

[5] = compound: C1=CC2=NC=CN=C2C=C1/C=C/3\C(=O)NC(=O)S3
Procedure, shortened: as §1

[6] = compound: C1=CC=C(C=C1)C2=NC(=C(N2)C3=CC=NC=C3)C4=CC(=C(C=C4)Cl)O
Procedure, shortened: as §1

[7] = compound: C1=CC=C2C(=C1)C3=NNC4=CC=CC(=C43)C2=O
Procedure, shortened: as §1

[8] = compound: C1CCN(C1)C(=O)NC2=CC=CC(=C2)NC3=NC=C(C(=N3)NCCC4=CN=CN4)Br
Procedure, shortened: as §1

[9] = compound: C1CN(CCC1(CC2=CC=C(C=C2)Cl)N)C3=NC=NC4=C3C=CN4
Procedure, shortened: as §1

IRAK-1-4 Inhibitor I = compound: C1COCCN1CCN2C3=CC=CC=C3N=C2NC(=O)C4=CC(=CC=C4)[N+](=O)[O-] [IRAK-1-4 Inhibitor I]
Procedure, shortened: as §1

ibrutinib = compound: C=CC(=O)N1CCC[C@@H](n2nc(-c3ccc(Oc4ccccc4)cc3)c3c(N)ncnc32)C1 [ibrutinib]
Procedure, shortened: as §1

[10] = compound: CC(=O)c1cnc2ccc(-c3cc(Cl)c(O)c(Cl)c3)nc2c1N[C@H]1CC[C@H](CN(C)C)CC1
Procedure, shortened: as §1

ralimetinib = compound: CC(C)(C)Cn1c(N)nc2ccc(-c3[nH]c(C(C)(C)C)nc3-c3ccc(F)cc3)nc21 [ralimetinib]
Procedure, shortened: as §1

[11] = compound: CC(C)(O)CC(=O)NCCn1ccc2ncnc(Nc3ccc(Oc4cccc(C(F)(F)F)c4)c(Cl)c3)c21
Procedure, shortened: as §1

[12] = compound: CC(C)C1=C2N=C(C=C(N2N=C1)NCC3=CC=CC=C3)NCCCCCCN
Procedure, shortened: as §1

[13] = compound: CC(C)C[C@@H](C=O)NC(=O)[C@H](CC(C)C)NC(=O)[C@H](CC(C)C)NC(=O)OCc1ccccc1
Procedure, shortened: as §1

pinometostat = compound: CC(C)N(C[C@H]1O[C@@H](n2cnc3c(N)ncnc32)[C@H](O)[C@@H]1O)[C@H]1C[C@@H](CCc2nc3cc(C(C)(C)C)ccc3[nH]2)C1 [pinometostat]
Procedure, shortened: as §1

[14] = compound: CC1=C(C(CC(=O)N1)C2=CC=C(C=C2)C(F)(F)F)C(=O)NC3=C(C=C4C(=C3)C=NN4)F
Procedure, shortened: as §1

[15] = compound: CC1=C(C2=C(C=C1)C(=O)C3=CC=CC=C3N2CCCN)C
Procedure, shortened: as §1

Measured: log2 fold change

PHKA1 (UniProt P46020)
UniProt P46020, sequence (P46020 whole entry, looked up): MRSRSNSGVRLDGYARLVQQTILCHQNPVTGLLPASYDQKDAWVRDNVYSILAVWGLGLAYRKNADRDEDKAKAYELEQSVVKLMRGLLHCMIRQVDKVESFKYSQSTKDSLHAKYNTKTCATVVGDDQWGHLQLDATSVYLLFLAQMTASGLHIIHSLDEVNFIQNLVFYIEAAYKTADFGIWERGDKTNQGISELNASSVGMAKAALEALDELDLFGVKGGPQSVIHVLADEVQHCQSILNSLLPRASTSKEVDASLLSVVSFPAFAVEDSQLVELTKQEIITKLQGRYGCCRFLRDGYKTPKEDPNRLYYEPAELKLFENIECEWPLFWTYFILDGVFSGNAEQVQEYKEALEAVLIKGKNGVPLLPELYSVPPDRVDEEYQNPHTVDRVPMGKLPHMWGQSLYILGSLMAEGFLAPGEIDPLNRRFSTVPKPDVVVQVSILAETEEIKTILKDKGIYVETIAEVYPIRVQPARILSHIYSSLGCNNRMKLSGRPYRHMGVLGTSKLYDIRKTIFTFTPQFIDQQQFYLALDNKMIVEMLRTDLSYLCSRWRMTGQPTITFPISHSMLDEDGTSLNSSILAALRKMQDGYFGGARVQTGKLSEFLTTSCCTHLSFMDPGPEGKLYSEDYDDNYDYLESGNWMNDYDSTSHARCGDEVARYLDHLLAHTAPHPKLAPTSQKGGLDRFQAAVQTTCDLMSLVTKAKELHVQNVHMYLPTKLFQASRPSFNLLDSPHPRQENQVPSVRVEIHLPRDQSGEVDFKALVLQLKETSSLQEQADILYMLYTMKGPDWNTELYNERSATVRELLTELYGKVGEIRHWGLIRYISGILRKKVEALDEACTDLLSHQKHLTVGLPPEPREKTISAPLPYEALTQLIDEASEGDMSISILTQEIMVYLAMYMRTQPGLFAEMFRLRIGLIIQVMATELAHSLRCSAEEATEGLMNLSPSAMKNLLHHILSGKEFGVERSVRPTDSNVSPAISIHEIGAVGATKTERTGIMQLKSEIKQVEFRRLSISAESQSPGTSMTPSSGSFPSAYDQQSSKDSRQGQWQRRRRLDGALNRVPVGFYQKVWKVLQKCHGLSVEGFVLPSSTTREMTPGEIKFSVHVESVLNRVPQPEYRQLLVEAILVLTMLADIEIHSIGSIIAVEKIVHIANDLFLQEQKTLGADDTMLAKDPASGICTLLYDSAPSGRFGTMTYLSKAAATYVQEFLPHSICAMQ
inactive: erlotinib -0.028 | [1] -0.101 | [2] -0.051 | [3] 0.003 | [4] 0.057 | [5] 0.024 | [6] 0.152 | [7] -0.095 | [8] -0.105 | [9] -0.026 | IRAK-1-4 Inhibitor I -0.043 | ibrutinib -0.001 | [10] 0.306 | ralimetinib -0.03 | [11] -0.161 | [12] 0.011 | [13] 0.195 | pinometostat -0.023 | [14] 0.118 | [15] 0.022

PSPC1 (UniProt Q8WXF1)
UniProt Q8WXF1, sequence (Q8WXF1 whole entry, looked up): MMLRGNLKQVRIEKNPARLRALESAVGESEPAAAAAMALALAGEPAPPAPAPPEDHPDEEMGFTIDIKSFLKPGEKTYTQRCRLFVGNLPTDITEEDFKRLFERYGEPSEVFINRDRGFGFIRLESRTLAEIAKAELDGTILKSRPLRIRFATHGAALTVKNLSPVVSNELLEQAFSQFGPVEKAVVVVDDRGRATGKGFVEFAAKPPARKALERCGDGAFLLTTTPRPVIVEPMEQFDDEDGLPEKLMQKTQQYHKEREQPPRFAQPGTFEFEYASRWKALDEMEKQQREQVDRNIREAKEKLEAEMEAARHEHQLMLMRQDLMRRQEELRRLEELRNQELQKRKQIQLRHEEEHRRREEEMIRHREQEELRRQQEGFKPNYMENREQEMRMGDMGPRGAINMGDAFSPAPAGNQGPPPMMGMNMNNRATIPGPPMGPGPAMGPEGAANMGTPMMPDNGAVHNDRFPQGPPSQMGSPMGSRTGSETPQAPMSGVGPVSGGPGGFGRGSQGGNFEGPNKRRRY
inactive: erlotinib -0.024 | [1] 0.014 | [2] -0.036 | [3] 0.043 | [4] -0.008 | [5] 0.004 | [6] -0.101 | [7] -0.141 | [8] -0.033 | [9] -0.061 | IRAK-1-4 Inhibitor I -0.097 | ibrutinib 0.002 | [10] -0.201 | ralimetinib -0.012 | [11] -0.024 | [12] -0.18 | [13] 0.048 | pinometostat -0.02 | [14] -0.042 | [15] 0.15

PTPMT1 (UniProt Q8WUK0)
UniProt Q8WUK0, sequence (Q8WUK0 whole entry, looked up): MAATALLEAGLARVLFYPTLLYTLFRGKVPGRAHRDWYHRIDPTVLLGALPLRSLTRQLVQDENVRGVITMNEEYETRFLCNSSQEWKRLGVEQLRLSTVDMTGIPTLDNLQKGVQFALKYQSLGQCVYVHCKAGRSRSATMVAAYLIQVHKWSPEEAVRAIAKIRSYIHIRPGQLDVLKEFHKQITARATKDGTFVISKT
active: [12] -0.579
inactive: erlotinib -0.009 | [1] -0.017 | [2] 0.202 | [3] 0.053 | [4] 0.009 | [5] 0.015 | [6] 0.03 | [7] 0.013 | [8] -0.001 | [9] -0.045 | IRAK-1-4 Inhibitor I 0.018 | ibrutinib -0.05 | [10] -0.131 | ralimetinib -0.144 | [11] -0.083 | [13] 0.052 | pinometostat 0.013 | [14] 0.043 | [15] -0.057

PPP2R5E (UniProt Q16537)
UniProt Q16537, sequence (Q16537 whole entry, looked up): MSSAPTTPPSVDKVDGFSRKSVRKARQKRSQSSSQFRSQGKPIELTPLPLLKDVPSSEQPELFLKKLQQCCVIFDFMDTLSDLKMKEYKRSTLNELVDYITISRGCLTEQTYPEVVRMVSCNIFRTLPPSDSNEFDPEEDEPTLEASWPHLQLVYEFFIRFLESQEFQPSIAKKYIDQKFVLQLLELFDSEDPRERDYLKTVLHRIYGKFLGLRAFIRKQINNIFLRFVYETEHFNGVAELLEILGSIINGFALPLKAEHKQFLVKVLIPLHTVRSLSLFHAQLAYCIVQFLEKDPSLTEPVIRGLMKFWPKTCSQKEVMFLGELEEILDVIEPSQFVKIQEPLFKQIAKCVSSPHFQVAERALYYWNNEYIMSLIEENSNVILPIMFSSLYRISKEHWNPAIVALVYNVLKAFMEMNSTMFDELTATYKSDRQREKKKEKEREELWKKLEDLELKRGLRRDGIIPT
inactive: erlotinib 0.017 | [1] 0.096 | [2] 0.005 | [3] -0.061 | [4] -0.007 | [5] 0 | [6] 0.075 | [7] 0.054 | [8] -0.013 | [9] 0.056 | IRAK-1-4 Inhibitor I -0.01 | ibrutinib -0.001 | [10] -0.033 | ralimetinib -0.029 | [11] -0.046 | [12] -0.144 | [13] 0.019 | pinometostat 0.015 | [14] 0.028 | [15] 0.136

POLR2M (UniProt P0CAP2)
UniProt P0CAP2, sequence (P0CAP2 whole entry, looked up): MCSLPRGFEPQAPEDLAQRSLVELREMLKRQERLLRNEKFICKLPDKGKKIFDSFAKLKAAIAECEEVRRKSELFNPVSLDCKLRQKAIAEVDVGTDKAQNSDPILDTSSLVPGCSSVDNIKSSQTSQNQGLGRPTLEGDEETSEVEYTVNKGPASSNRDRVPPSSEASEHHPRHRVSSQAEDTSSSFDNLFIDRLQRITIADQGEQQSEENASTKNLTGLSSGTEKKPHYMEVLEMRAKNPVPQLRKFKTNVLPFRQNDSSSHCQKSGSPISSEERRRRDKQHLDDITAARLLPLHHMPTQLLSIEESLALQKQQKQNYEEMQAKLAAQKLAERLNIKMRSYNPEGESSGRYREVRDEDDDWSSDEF
inactive: erlotinib -0.042 | [1] -0.033 | [2] -0.054 | [3] 0.004 | [4] 0.05 | [5] 0.055 | [6] 0.041 | [7] -0.009 | [8] 0.017 | [9] -0.024 | IRAK-1-4 Inhibitor I -0.022 | ibrutinib -0.017 | [10] 0.067 | ralimetinib 0.016 | [11] 0.001 | [12] 0.059 | [13] 0.058 | pinometostat -0.02 | [14] 0.067 | [15] 0

PCGF2 (UniProt P35227)
UniProt P35227, sequence (P35227 whole entry, looked up): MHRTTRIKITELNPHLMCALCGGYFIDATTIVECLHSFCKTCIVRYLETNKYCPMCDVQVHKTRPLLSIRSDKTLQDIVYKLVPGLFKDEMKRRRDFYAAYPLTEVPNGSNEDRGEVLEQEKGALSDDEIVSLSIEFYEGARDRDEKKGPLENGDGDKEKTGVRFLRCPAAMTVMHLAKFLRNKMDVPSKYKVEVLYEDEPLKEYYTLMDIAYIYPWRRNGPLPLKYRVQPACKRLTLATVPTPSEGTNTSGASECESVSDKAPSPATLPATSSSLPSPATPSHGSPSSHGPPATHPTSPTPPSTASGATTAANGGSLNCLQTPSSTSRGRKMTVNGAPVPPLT
inactive: erlotinib 0.11 | [1] 0.037 | [2] 0.001 | [3] -0.013 | [4] 0.177 | [5] -0.023 | [6] 0.053 | [7] -0.002 | [8] -0.057 | [9] -0.061 | IRAK-1-4 Inhibitor I -0.077 | ibrutinib -0.101 | [10] -0.164 | ralimetinib -0.036 | [11] 0 | [12] -0.095 | [13] 0.065 | pinometostat -0.075 | [14] -0.119 | [15] 0.107

PSMC5 (UniProt P62195)
UniProt P62195, sequence (P62195 whole entry, looked up): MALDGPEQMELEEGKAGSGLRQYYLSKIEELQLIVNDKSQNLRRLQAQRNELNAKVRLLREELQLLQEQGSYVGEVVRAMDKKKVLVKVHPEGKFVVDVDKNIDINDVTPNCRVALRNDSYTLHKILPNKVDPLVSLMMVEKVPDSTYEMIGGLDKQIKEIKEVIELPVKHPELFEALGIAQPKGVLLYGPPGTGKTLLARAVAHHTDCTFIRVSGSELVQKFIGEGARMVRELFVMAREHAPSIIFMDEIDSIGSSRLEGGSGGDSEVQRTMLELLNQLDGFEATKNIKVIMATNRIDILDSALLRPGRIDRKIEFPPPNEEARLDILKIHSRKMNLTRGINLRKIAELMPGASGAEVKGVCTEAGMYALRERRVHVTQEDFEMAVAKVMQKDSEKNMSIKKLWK
active: [13] -0.273
inactive: erlotinib -0.116 | [1] -0.044 | [2] -0.029 | [3] 0.021 | [4] -0.022 | [5] -0.03 | [6] -0.007 | [7] 0.019 | [8] 0.021 | [9] -0.032 | IRAK-1-4 Inhibitor I -0.038 | ibrutinib -0.031 | [10] 0.008 | ralimetinib -0.014 | [11] 0.024 | [12] 0.009 | pinometostat 0.021 | [14] 0.037 | [15] 0.002

PLCL1 (UniProt Q15111)
UniProt Q15111, sequence (Q15111 whole entry, looked up): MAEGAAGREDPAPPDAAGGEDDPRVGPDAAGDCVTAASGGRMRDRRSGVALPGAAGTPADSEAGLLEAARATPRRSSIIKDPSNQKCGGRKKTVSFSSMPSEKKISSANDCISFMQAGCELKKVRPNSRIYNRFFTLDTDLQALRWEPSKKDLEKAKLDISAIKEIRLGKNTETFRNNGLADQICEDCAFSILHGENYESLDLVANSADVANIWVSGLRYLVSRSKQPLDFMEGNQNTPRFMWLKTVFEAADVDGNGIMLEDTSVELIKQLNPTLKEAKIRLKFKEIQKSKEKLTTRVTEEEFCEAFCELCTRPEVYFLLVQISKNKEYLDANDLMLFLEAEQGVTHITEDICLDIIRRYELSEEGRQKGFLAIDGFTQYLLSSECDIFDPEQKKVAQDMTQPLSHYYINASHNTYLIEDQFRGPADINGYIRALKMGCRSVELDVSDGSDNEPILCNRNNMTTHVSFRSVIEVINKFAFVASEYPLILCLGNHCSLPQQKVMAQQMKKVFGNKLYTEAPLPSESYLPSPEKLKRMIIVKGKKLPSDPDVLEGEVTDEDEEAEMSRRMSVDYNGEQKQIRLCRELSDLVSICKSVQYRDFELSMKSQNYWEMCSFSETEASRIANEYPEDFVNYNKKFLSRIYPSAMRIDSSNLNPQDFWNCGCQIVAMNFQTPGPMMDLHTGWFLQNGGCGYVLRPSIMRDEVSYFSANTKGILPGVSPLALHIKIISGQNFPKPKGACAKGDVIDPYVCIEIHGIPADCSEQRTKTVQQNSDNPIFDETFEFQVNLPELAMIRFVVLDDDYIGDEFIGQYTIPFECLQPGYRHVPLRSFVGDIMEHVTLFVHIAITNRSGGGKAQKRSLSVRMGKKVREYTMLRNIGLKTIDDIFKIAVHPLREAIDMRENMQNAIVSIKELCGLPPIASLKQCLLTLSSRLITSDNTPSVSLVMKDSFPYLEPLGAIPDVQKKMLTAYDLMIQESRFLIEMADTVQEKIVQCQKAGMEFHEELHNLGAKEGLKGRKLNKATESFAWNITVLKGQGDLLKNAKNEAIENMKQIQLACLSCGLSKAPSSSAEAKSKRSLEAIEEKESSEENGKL
inactive: erlotinib 0.136 | [1] -0.122 | [2] 0.117 | [3] 0.095 | [4] -0.042 | [5] 0.007 | [6] 0.098 | [7] 0.051 | [8] 0 | [9] -0.376 | IRAK-1-4 Inhibitor I -0.007 | ibrutinib 0.31 | [10] 0.08 | ralimetinib 0.125 | [11] -0.329 | [12] -0.102 | [13] 0.089 | pinometostat 0.365 | [14] -0.086 | [15] -0.193
